From PubChem BioAssay
The sample as a whole holds a higher share of hits than the screen did.
GALC G270D act – galactocerebrosidase G270D activity enhancement, cell-based; 145M-Twi-hGALC-G270D cells (Twitcher mouse brain line with human GALC G270D), HMU-beta-Gal fluorescence, 48 h; 45,000 compounds, 0.1% hits; P54803; Potency, µM (titrated, usually from 57.5 µM), usual class: activators; further: potency means the concentration at half of the fitted maximal effect; 0% is about no effect; nearly all actives have a fitted effect of over 65% in size
Target sequence (P54803 whole entry G286D): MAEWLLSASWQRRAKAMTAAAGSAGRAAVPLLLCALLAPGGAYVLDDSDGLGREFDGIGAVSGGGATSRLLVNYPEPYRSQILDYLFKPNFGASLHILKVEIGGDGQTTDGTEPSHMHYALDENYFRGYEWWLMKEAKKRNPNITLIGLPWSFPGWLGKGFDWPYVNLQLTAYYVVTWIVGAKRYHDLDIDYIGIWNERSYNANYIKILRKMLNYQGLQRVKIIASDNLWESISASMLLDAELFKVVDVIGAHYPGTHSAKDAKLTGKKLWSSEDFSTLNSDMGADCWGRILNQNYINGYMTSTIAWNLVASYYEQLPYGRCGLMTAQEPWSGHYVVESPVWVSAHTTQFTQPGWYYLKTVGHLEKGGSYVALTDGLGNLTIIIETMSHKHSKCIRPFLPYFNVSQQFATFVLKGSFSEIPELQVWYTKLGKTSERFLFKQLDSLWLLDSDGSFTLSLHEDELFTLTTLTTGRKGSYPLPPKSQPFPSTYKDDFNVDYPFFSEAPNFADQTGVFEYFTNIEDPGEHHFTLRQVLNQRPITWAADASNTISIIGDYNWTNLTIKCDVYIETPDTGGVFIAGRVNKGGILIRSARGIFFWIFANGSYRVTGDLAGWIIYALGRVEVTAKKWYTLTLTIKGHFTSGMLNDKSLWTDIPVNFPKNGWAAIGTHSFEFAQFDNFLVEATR
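Fluorescence readout: HMU-β-gal cleavage by mutant GALC (0.1 mM final, citrate/phosphate pH 5.2 with 1 mg/mL taurocholate), stopped with carbonate/bicarbonate plus Triton X-100. Cells: murine Twitcher 145M-Twi expressing human G270D GALC; qHTS for activators.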
p53null 32C kill – selectivity test: cytotoxicity in p53 null cells, permissive temperature; Potency, µM (series often up to 46.1 µM), for the others: top-dose activity change, negative = cytotoxicity, actives largely listed as cytotoxic; H1299-neo p53 null cells, ATP luminescence, 24 h, 32C; AID 903; 55,000 compounds, 0.62% hits;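 further: potency means the concentration at half of the fitted maximal effect; 0% = DMSO only and -100% = full killing by 100 µM tamoxifen; nearly all actives have a fitted effect of over 55% in size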
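Cells lacking p53 (H1299-neo) are plated at 600 per well and allowed to settle overnight at 37C. Test compounds (up to 46 uM) are added and held 24 hours at 32C, then ATP is quantified by luminescence.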
FH mod – Identification of activators of human fumarate hydratase by quantitative high-throughput screening. AID 1347055, 2019. 54,000 compounds, 0.22% hits. FH coupled MDH/diaphorase resazurin fluorescence, 15 min. Fumarate hydratase, mitochondrial (Homo sapiens), P07954. Potency, µM (doses to about 79.9 µM), inactives show at the highest dose activity change, negative = inhibition, hits mostly inhibitors; further: potency means the concentration at half of the fitted maximal effect; on the % scale 0 is the no-effect control and ±100 the full control effect; the screen sought activators but most active calls are inhibition curves; nearly all actives have a fitted effect of over 45% in size
NTMT1 inh – blocks human N-terminal methyltransferase 1 activity | Q9BV86 | NTMT1 MTase-Glo SAH luminescence, purified enzyme | Potency, µM (doses to about 114 µM), for the others: at the highest dose activity change, negative = inhibition, hits mostly inhibitors | 59,000 compounds, 2.5% hits;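 further: potency means the concentration at half of the fitted maximal effect; plate controls were DMSO vehicle for no effect and no enzyme for full effect; nearly all actives have a fitted effect of over 65% in size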
p53null 39C kill – kills p53 null cells at the nonpermissive temperature. 55,000 compounds, 0.97% hits. AID 904. Potency, µM (highest dose often 46.1 µM), inactives show at the top dose activity, negative = cell killing, hits mostly cytotoxic. H1299 p53-null (neo) cells, 39C, ATPlite viability, 24 h;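 further: potency means the concentration at half of the fitted maximal effect; 0% = DMSO only and -100% = full killing by 100 µM tamoxifen; nearly all actives have a fitted effect of over 50% in size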
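Concentration-response (up to 46 uM) was run for 24 h at the nonpermissive 39C on H1299-p53A138V or H1299-neo cells. ATP content was measured with ATPlite luminescence. AC50 values were Hill-modeled after normalizing between DMSO and 100 uM tamoxifen killing.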
Sfp qHTS opt – inhibits purified B. subtilis Sfp PPTase | shares compounds with NTMT1 inh | purified Sfp PPTase enzyme activity, qHTS | Potency, µM (doses to about 114 µM), inactives show at the highest dose activity change, negative = inhibition, usual class: inhibitors | 230 compounds, 78% hits | AID 540350
Bsub HM489 growth – B. subtilis HM489 growth inhibition; shares compounds with NTMT1 inh; 220 compounds, 50% hits; Potency, µM (series often up to 114 µM), without a hit: top-dose activity change, negative = inhibition, hits mostly inhibitors; B. subtilis HM489 (acpS-) growth, BacTiter-Glo, 5 h
Sfp gel opt – inhibits B. subtilis Sfp PPTase in gel assay; purified Sfp PPTase, gel-based product detection; 220 compounds, 54% hits; shares compounds with NTMT1 inh; Potency, µM (top dose mostly 250 µM), for inactives: at the highest dose activity change, negative = inhibition, most hits filed as inhibitors; AID 540355
Sfp inh gel – inhibits B. subtilis Sfp PPTase in gel-based assay; shares compounds with NTMT1 inh; 45 compounds, 90% hits; purified Sfp PPTase, gel-based product detection; AID 602362; Potency, µM (highest dose often 250 µM), for the others: at the highest dose activity change, negative = inhibition, most hits filed as inhibitors
Sfp SAR2 – inhibitors of Bacillus subtilis Sfp PPTase, SAR round 2. shares compounds with NTMT1 inh. purified Sfp enzyme, PPTase activity, qHTS. Potency, µM (highest dose often 57.1 µM), without a hit: top-dose activity change, negative = inhibition, actives largely listed as inhibitors. 230 compounds, 87% hits. AID 602370
hGST ctr – counter-screen for Sfp PPTase inhibitors: hGST A1-1 inhibition. shares compounds with NTMT1 inh. hGST A1-1 enzyme activity counter-screen, qHTS. Potency, µM (doses to about 114 µM), without a hit: top-dose activity change, negative = inhibition, most hits filed as inhibitors. 55 tested, under 10 active. AID 602391
HSD17B4 counter – HSD17B4 (human) inhibition, HPGD counter-screen. shares compounds with NTMT1 inh. purified HSD17B4, estradiol/NAD+, NADH fluorescence. Potency, µM (top dose mostly 57.1 µM), inactives show at the highest dose activity change, negative = inhibition, hits mostly inhibitors. 230 compounds, 10% hits. AID 743187
ALDH1A1 inh – ALDH1A1 (human) inhibition, HPGD counter-screen; shares compounds with NTMT1 inh; recombinant ALDH1A1, NADH fluorescence, propionaldehyde/NAD+; Potency, µM (doses to about 57.1 µM), for the others: top-dose activity change, negative = inhibition, most hits filed as inhibitors; 230 compounds, 93% hits
Active calls of the source: *; i = inactive; u = inconclusive; x = no result shown; ! = repeats disagree; [ ] = remark or other dose. The call rests on the fitted dose curve; in most records, active means well fitted curve in the direction sought with a large enough effect; inconclusive means small, poorly fitted or top-dose-only effect, or another doubt; inactive means no such curve, though single readings can be large; an effect the other way counts as inactive or inconclusive.

SMILES	GALC G270D act	p53null 32C kill	FH mod	NTMT1 inh	p53null 39C kill	Sfp qHTS opt	Bsub HM489 growth	Sfp gel opt	Sfp SAR2	HSD17B4 counter	ALDH1A1 inh	others
O=C(Nc1ccc(F)c(C(F)(F)F)c1)Nc1nc(-c2ccncc2)cs1	x	x	x	4.3%[57.5 µM]	x	x	x	x	x	x	x
Cc1ccc(OCC(=O)Nc2nnc(SCc3cc(=O)n4cccc(C)c4n3)s2)cc1	i	15.1%	-8.9%	u	-10.8%	x	x	x	x	x	x
CC1=C[C@H]2[C@@H](CC1=O)[C@H](C)C[C@H](O)[C@H]2C(C)C	x	x	-7.8%	12.4%[57.5 µM]	x	x	x	x	x	x	x
FC(F)(F)c1cccc(N2CCN(C(=S)Nc3ncnc4ccccc34)CC2)c1	x	x	x	u	x	u	5.91µM*	u	9.13µM*	u	6.81µM*
Cc1cc(NS(=O)(=O)c2cc3c(cc2N[C@@H](C)CO)NC(=O)CC3)ccc1F	x	x	x	-2.8%	x	x	x	x	x	x	x
C=C1CCC2C(C)(C)CC(=O)CC2(C)C1CCC(C)CCOC(C)=O (configuration not stated)	x	x	-2.1%[53.3 µM]	-13.9%[29.8 µM]	x	x	x	x	x	x	x
O=C(O)C(Cc1cc(I)c(O)c(I)c1)c1ccccc1 (configuration not stated)	i	x	-10.8%[53.3 µM]	u	x	x	x	x	x	x	x
Cc1ccnc(C(=S)N2CCN(c3cccc(C(F)(F)F)c3)CC2)c1	x	x	x	-1.6%	x	u	u	6.2%	u	-6.7%	17.1µM*
Cc1ccnc(NC(=S)N2CCCN(c3cccc(C(F)(F)F)c3)CC2)c1	x	x	x	u	x	4.69µM*	7.44µM*	1.35µM*	1.62µM*	-8.5%	1.71µM*	Sfp inh gel=1.9µM*;hGST ctr=u
Cc1cc(C)nc(NC(=S)N2CCN(c3cc(C(F)(F)F)cc(C(F)(F)F)c3)CC2)c1	x	x	x	x	x	3.32µM*	17.0%	u	0.51µM*	-2.0%	21.5µM*
Cc1ccc(C(=O)NCCCCCC(=O)Nc2ccccc2N)cc1	x	x	x	9.5%[29.8 µM]	x	x	x	x	x	x	x
FC(F)(F)c1cccc(N2CCN(C(=S)Nc3cc(C(F)(F)F)ccn3)CC2)c1	x	x	x	u	x	5.13µM*	7.44µM*	u	u	-12.1%	19.2µM*	Sfp inh gel=-5.0%;hGST ctr=u
FC(F)(F)c1cccc(N2CCN(C(=S)Nc3ccccn3)CC2)c1	x	x	x	x	x	2.35µM*	37.3µM*	25.1µM*	0.91µM*	-26.9%	7.64µM*
Cc1cc(C)nc(NC(=S)N2CCN(S(=O)(=O)c3cccc(C(F)(F)F)c3)CC2)c1	x	x	x	u	x	2.35µM*	u	-29.3%	0.81µM*	-18.5%	21.5µM*
Cn1ncnc1COc1nn2c(-c3cc(F)ccc3F)nnc2cc1C(C)(C)C	x	x	-1.5%	5.5%[57.5 µM]	x	x	x	x	x	x	x
O=S(=O)(Nc1cc(F)ccc1F)c1ccc2[nH]c3c(c2c1)CCCCC3	i	28.9%	u	u	10.2%	x	x	x	x	x	x
FC(F)(F)c1cccc(N2CCN(C(=S)Nc3cc4ccccc4cn3)CC2)c1	x	x	x	x	x	46.9µM*	-1.2%	15.8µM*	12.9µM*	24.1µM*	15.2µM*
FC(F)(F)c1cccc(N2CCN(C(=S)Nc3cnccn3)CC2)c1	x	x	x	x	x	u	-52.8%	158µM*	u	30.4µM*	24.1µM*
COc1ccc(-c2nc3ccccc3n2Cc2ccc(C(C)C)cc2)cc1	i	9.4%	u	0.0%	u	x	x	x	x	x	x
CCCN(CCC)CCCNC(=O)c1cnn(-c2ccc(F)cc2)c1-n1cccc1	i	5.1%	-1.6%	-7.5%	-14.2%	x	x	x	x	x	x
CCCCCCC[N+](CC)(CC)CCCCc1ccc(Cl)cc1	i	x	2.3%[53.3 µM]	u	x	x	x	x	x	x	x
OC[C@H]1O[C@@H](S[C@@H]2O[C@H](CO)[C@H](O)[C@H](n3cc(-c4cccc(F)c4)nn3)[C@H]2O)[C@H](O)[C@@H](n2cc(-c3cccc(F)c3)nn2)[C@H]1O	x	x	x	11.9%	x	x	x	x	x	x	x
S=C(Nc1cc(Cl)ccn1)N1CCN(c2cccc(Cl)c2Cl)CC1	x	x	x	u	x	4.08µM*	x	x	15.6µM*	-13.2%	6.81µM*	hGST ctr=-5.7%
Cc1ccnc(N=C(N)N2CCN(c3cccc(C(F)(F)F)c3)CC2)c1	x	x	x	x	x	u	u	0.6%	36.3µM*	x	x	Sfp inh gel=0.6%;hGST ctr=u
Cc1ccc(NC(=O)Cn2nc(Cc3ccncc3)c3ccccc3c2=O)c(Cl)c1	i	-25.4%	-11.5%	u	3.8%	x	x	x	x	x	x
C=C1C2CCC3C(CCC4[C@@]3(C)CCC[C@@]4(C)C(=O)O)(C2)[C@@H]1OC(=O)/C(C)=C\C (some centres not stated)	x	x	-1.1%[53.3 µM]	-15.5%[29.8 µM]	x	x	x	x	x	x	x
Cc1ccnc(NC(=S)N2CCN(c3cccc(C(F)(F)F)c3)CC2)c1	x	x	x	x	x	4.69µM*	11.8µM*	0.316µM*!	0.65µM*	-24.9%	7.64µM*	Sfp inh gel=4.26µM*;hGST ctr=-3.4%
Cc1ccnc(NC(=S)N[C@H]2CCN(c3cccc(C(F)(F)F)c3)C2)c1	x	x	x	8.2%[57.5 µM]	x	-3.0%	u	u	u	-0.3%	21.5µM*
